CRFBP-R2 agonist = CRF-BP/CRF-R2 complex agonism | AID 588473 | HEK293 CRF-R2/CRF-BP, calcium dye fluorescence (FLIPR); percent of saturating CRF peptide response | actives 0.46% (n = 350,000) | activation, % at 13.2 µM;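 active means activation of at least 50%, plus an integration ratio under a set limit after plate pattern correction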;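 further: plate controls were neutral control wells without compound for no effect and CRF at EC100 for full effect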
V-ATPase pH = regulators of yeast V-ATPase proton transport; S. cerevisiae, pHLuorin cytosolic pH fluorescence; response, % at 10 µM; AID 504577; actives 0.37% (n = 350,000); in the data active means response mostly above about 7.3%, no sharp cut-off; inactive means mostly below about 5.4%; further: actives read high
CRFR2-BP antag = CRF-BP/CRF-R2 complex antagonism. actives 0.59% (n = 350,000). HEK293 CRF-R2/CRF-BP, CRF-induced calcium fluorescence. inhibition, % at 11.8 µM;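 active means inhibition of the ligand-induced calcium signal above about 50% at the single tested concentration, limit read from the data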
NTR1 agonist = NTR1 (human) agonism; P30989; NTR1-U2OS beta-arrestin-GFP spot imaging, agonist mode; activation, % at 20 µM; actives 0.17% (n = 330,000);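 active means activation at or above 40% of the spot to cytoplasm intensity ratio, with at least 20 cells analyzed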;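 further: 0% = DMSO without peptide and 100% = 100 nM NTR1 peptide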
Target sequence (P30989 whole entry, looked up): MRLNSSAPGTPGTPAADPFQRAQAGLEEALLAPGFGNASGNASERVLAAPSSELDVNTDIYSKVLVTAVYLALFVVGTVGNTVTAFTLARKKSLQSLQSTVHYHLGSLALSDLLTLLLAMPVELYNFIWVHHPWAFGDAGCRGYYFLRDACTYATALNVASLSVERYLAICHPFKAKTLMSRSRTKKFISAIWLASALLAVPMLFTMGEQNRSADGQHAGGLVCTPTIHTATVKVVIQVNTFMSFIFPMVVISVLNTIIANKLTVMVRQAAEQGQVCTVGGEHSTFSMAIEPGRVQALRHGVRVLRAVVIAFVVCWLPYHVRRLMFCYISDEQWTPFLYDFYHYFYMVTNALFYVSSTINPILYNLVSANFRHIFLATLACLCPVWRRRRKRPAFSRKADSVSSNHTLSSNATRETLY
* = called active by the depositor; . = no result shown. The list is not random: actives were taken first. Their share in the collection is about 1.5%.

SMILES | CRFBP-R2 agonist | V-ATPase pH | CRFR2-BP antag | NTR1 agonist
O=C(O)c1ccc(OCc2occc2C(=O)O)cc1 | 0 | 17* | 5 | -1
O=C(c1ccco1)N1CCN(C2CC(=O)N(c3ccc(F)c(Cl)c3)C2=O)CC1 (stereo unspecified) | -1 | 2 | -3 | 0
O=C(CCc1nc2ccccc2c(=O)[nH]1)Nc1nnc(SCc2ccc(F)cc2)s1 | 1 | 6 | 12 | -1
O=C(Nc1ccccn1)c1ccc2c(c1)S(=O)(=O)c1ccccc1C2=O | -4 | 1 | -2 | 2
Cc1c(Cl)c([N+](=O)[O-])nn1CCCC(=O)Nc1cc(Oc2ccccc2)cc([N+](=O)[O-])c1 | -1 | 4 | 59* | 17
CC(NC(=O)CNC(=O)c1ccccc1F)c1ccc(-n2ccnc2)cc1 (stereo unspecified) | 0 | 0 | 3 | 2
Cc1ccc(Nc2ccc(C(=O)O)cc2N)cc1 | -4 | . | 56* | 3
Cc1nn(CCC(=O)O)c2nc(-c3cccnc3)cc(C(F)(F)F)c12 | 6 | . | 8 | 0
CCC1c2ccccc2C(=O)C1C(N)=O (stereo unspecified) | -1 | 5 | 21 | .
Cc1ccc(C)c(S(=O)(=O)ON2C(=O)c3ccccc3C2=O)c1 | 1 | 2 | 63* | -1
COc1cccc2sc(Nc3nnc(-c4ccccc4Cl)o3)nc12 | 77* | 0 | 42 | 6
Cc1ccc(S(=O)(=O)ON2C(=O)c3cccc4cccc(c34)C2=O)cc1 | -1 | -2 | 3 | 0
S=C1SCN(Cc2cccnc2)CN1Cc1cccnc1 | 101* | 2 | -107 | 2
CCCC(=O)OCCNc1cc(Sc2nccn2C)c2nonc2c1[N+](=O)[O-] | -2 | 0 | 52* | .
Cc1cc(C)nc(NC(=O)Cc2cccs2)n1 | -1 | -2 | 7 | 0
CN1CCN(C2=CC3=CC(=C(C#N)C#N)CCC3CC2)CC1 (stereo unspecified) | 241* | 35 | -172 | .
COc1ccc(NS(=O)(=O)c2ccc3oc(SC4CCOC4=O)nc3c2)cc1 (stereo unspecified) | 4 | 3 | -4 | 68*
Cc1ccc(NC(=O)COC(=O)C2(C)CC2(Cl)Cl)cc1S(=O)(=O)N1CCOCC1 (stereo unspecified) | 0 | 23* | -1 | -1
Clc1ccccc1N=Nc1ccccn1 | 63* | -2 | -43 | .
C/C=C/C(=O)Nc1cccc(C2=NOC3(C2)C[C@@H](C(N)=O)N(C(=O)c2cc([N+](=O)[O-])cc([N+](=O)[O-])c2C)C3)c1 (stereo partly specified) | 232* | 0 | -245 | 1
O=C(NC1=NCCS1)c1cccc(Br)c1 | -1 | 0 | -1 | 0
Cc1ccc(/C(O)=C/c2nc3ccccc3oc2=O)cc1 | 60* | -2 | -60 | 2
COc1cccc2cc(C(C)N(CCCN3CCOCC3)C(=S)Nc3ccc(C)c(C)c3)oc12 (stereo unspecified) | 3 | 2 | -24 | 2
COc1cccc(CNC(=O)CN(c2ccc(C(C)C)cc2)S(=O)(=O)c2c(C)noc2C)c1 | 2 | -3 | 110* | 4
CC(C)C(Sc1nc(-c2ccccc2)cc(-c2ccccc2)c1C#N)C(=O)O (stereo unspecified) | 0 | 0 | 68* | 8
SMILES | CRFBP-R2 agonist | V-ATPase pH | CRFR2-BP antag | NTR1 agonist
Cc1nc2c(C(=O)NCCC(C)C)c[nH]n2c(=O)c1Cl | -2 | -1 | 20 | 2
CCC(CC)C1=NN2C(=N)/C(=C\c3cc(C)n(-c4cccc(C)c4)c3C)C(=O)N=C2S1 | 87* | -1 | -64 | 7
COc1ccccc1C(=O)NC(=O)COC(=O)Cn1[nH]c(=O)c2ccccc2c1=O | -1 | -2 | -7 | 2
CCCNc1ccc(C(=O)OCC)cc1[N+](=O)[O-] | -8 | -1 | 61* | 3
N#C/C(=C\C=C\c1ccccc1)c1nc(-c2ccc3c(c2)OCO3)cs1 | 65* | 1 | -74 | 1
Cn1c(CCNC(=O)c2ccco2)nc2cc(NC(=O)c3ccccc3)ccc21 | 0 | -1 | -7 | 1
Cc1ccc(NC(=S)Nc2cccnc2)c(S(=O)(=O)N2CCCCC2)c1 | -1 | -3 | 11 | 1
Fc1ccc(NC(=S)NNc2ncc(C(F)(F)F)cc2Cl)c(F)c1 | 56* | 2 | 42 | 1
C=CCNC(=O)c1c(CS(=O)(=O)c2ccccc2)noc1C(=O)NCc1ccccc1 | -1 | 0 | 4 | 0
COc1cccc(NC(=O)Nc2nc(SC)ns2)c1 | 8 | 0 | 11 | 1
COc1ccc(C(=O)Nc2ccc3nc4n(c(=O)c3c2)CCCCC4)cc1OC | 0 | 1 | 62* | .
CC(=O)[C@]1(O)Cc2c(O)c3c(c(O)c2[C@@H](O[C@H]2C[C@H](N)[C@H](O)[C@H](C)O2)C1)C(=O)c1ccccc1C3=O | 212* | . | -196 | -3
COc1ccc(CCNc2nc(N3CCOCC3)nc(N3CCOCC3)n2)cc1OC | 0 | 2 | 8 | -1
O=C(C[C@H]1C[C@H](C(=O)N2CCCCC2)[C@@]2(CCc3ccccc3)c3[nH]c4ccc(Cl)cc4c3CCN2C1=O)NCCCn1ccnc1 | 8 | 0 | -8 | 24
O=C(NC1CCN(Cc2ccccc2)CC1)c1cccc(S(=O)(=O)Nc2ccc(SC(F)F)cc2)c1 | 2 | 2 | -26 | 3
CCOc1ccccc1C(=O)N1CCN(c2cccc(Cl)c2)CC1 | -1 | -3 | -39 | 6
C=C(C)C(=O)Oc1ccc(N2C(=O)[C@@H]3C4C=CC(C4)[C@@H]3C2=O)cc1 | -1 | -3 | 61* | 0
Cc1ccc(NC(=O)c2ccccc2NS(=O)(=O)c2ccc(Cl)s2)cc1S(=O)(=O)N1CCOCC1 | 43 | 3 | 87* | 10
CC1CN(C(=O)COc2ccc3c(-c4ccccc4)cc(=O)oc3c2)CC(C)O1 (stereo unspecified) | 0 | -3 | -14 | 2
COc1cc(CN(C)C(=O)C2CCN(S(=O)(=O)c3cccs3)CC2)ccc1OC(F)F | 0 | 2 | 6 | .
Cc1ccc(C)c(S(=O)(=O)N2CCN(C(=O)c3n[nH]c(=O)c4ccccc34)CC2)c1 | 0 | 0 | 5 | 0
C[n+]1ccccc1/C=C/c1ccc([N+](=O)[O-])cc1 | -1 | -2 | 16 | 0
Nc1ncnc(NNC(=O)CNC(=O)c2c(F)cccc2Cl)c1[N+](=O)[O-] | 3 | 1 | 101* | 0
COc1ccccc1-[n+]1c(C)cc(/C=C2\Sc3ccccc3N2C)cc1C | 175* | -1 | -169 | -4
O=C1C2C3C=CC(C3)C2C(=O)N1CCCO (stereo unspecified) | 0 | -2 | 69* | -2
SMILES | CRFBP-R2 agonist | V-ATPase pH | CRFR2-BP antag | NTR1 agonist
CCOc1ccc(C(=O)NCC(=O)OCc2c(C)noc2C)cc1OCC | -1 | 13* | 7 | 0
N#CC(C#N)=C(Nc1ccc(F)cc1)SCc1cccc(Br)c1 | 42 | 2 | 69* | .
CCOC(=O)/C(=N\Nc1cc(Cl)ccc1Cl)N1CCN(CC)CC1 | -1 | 3 | -64 | 2
CCOC(=O)c1ccc(NC(=S)N2CCSC2c2ccc(Cl)cc2)cc1 (stereo unspecified) | 120* | -6 | -106 | .
O=C(NCCOC(=O)C1COc2ccccc2O1)C1COc2ccccc2O1 (stereo unspecified) | -1 | 0 | 1 | 1
Cc1ccc(C(=O)NCC(=O)OC(C)C(=O)Nc2ccc(N(C)C)cc2)cc1C (stereo unspecified) | 0 | -2 | -24 | 0

Source: PubChem BioAssay
